Assay outcomes deposited in PubChem by National Center for Advancing Translational Sciences (NCATS).
3T3 cytotox – cytotoxic compounds in NIH 3T3 cells. actives 4.3% (n = 94,000). AID 1345082. NIH 3T3 viability, CellTiter-Glo ATP luminescence, 48-72 h. Potency, µM (top dose mostly 96.7 µM), inactives show top-dose activity change, negative = cytotoxicity, usual class: inhibitors; note: nearly all actives have a fitted effect of over 55% in size
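Cytotoxicity is measured as loss of cellular ATP: NIH 3T3 cells (400/well) are exposed to compound for 48 or 72 hr at 37 °C, then CellTiter-Glo luminescence is imaged after 10 min at room temperature.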
HEK cytotox – kills HEK 293 cells; actives 6.6% (n = 94,000); HEK 293 viability, ATP luminescence (CellTiter-Glo), 48-72 h; Potency, µM (series often up to 115 µM), for inactives: at the highest dose activity change, negative = cytotoxicity, actives largely listed as inhibitors; note: nearly all actives have a fitted effect of over 60% in size
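qHTS cytotoxicity; HEK 293, 250 cells/well; compound pinned; 48 or 72 hr, 37 degree Celsius, 5% CO2, 95% humidity; CellTiter-Glo, 10 min RT; luminescence (ATP).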
NPR1 antag – blocks ANP-stimulated signaling of human Npr1 receptor; actives 1.6% (n = 76,000); P16066; Potency, µM (top dose mostly 46.3 µM), inactives show at the top dose activity change, negative = inhibition, actives largely listed as inhibitors; AID 1347048; HEK293 hNpr1 GloSensor cGMP, ANP-stimulated luminescence; calls by dose curve; note: nearly all actives have a fitted effect of over 60% in size
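Compound pre-incubated 30 min at room temperature on GloSensor-loaded HEK293 cells stably carrying hNpr1 and the pGS-40F cGMP biosensor. Stimulation uses hNppA at 0.1 nM final; luminescence is taken at baseline and 20 min post-agonist.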
Luciferase inh – Photinus pyralis luciferase inhibition; P08659; purified P. pyralis luciferase, luminescence, biochemical; Potency, µM (series often up to 115 µM), hits mostly inhibitors; actives 2.5% (n = 76,000); note: nearly all actives have a fitted effect of over 65% in size
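Inhibitors were tested against purified firefly luciferase in a biochemical, low-substrate format (both substrates at 10uM) and luminescence measured with a CCD imager.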
Numbers without * were called inactive; i = inactive; u = inconclusive; x = no result shown; [ ] = dose if it differs, or a comment. Sampled rows, rich in hits. Any-hit rate of the full collection: about 11%. Unless noted, calls come from the whole dose curve; as a rule, active = well fitted curve in the direction sought with a large enough effect; inconclusive = small, poorly fitted or top-dose-only effect, or another doubt; inactive = no such curve, though single readings can be large; an effect the other way counts as inactive or inconclusive. % is set by controls: 0 for no effect and ±100 for the full control effect; potency is the fitted concentration of half-maximal effect.

SMILES	3T3 cytotox	HEK cytotox	NPR1 antag	Luciferase inh
O=C(NCC1CC1)C1CCCCN1Cc1ccc(-c2cccs2)cc1 (centres undefined)	18µM*	u	x	x
CC(C)c1ccc(CN2CCC3(CC2)OC(=O)N(Cc2ncccn2)C3(C)c2ccccc2)cc1 (centres undefined)	u	40µM*	0%	i
COc1ccc(CNC(=O)C2CCN(Cc3ccccc3-c3ccccc3F)CC2)cc1	u	45µM*	x	x
O=C(Nc1cccc(-c2nnc3n2CCCC3)c1)c1ccc(F)cc1F	-21%	-7%	2%	i
COc1cccc(-c2cccc(CN3CCCC3C(=O)NCc3ccc(Cl)cc3)c2)c1 (centres undefined)	40µM*	40µM*	x	x
FC(F)(F)c1ccc(Oc2ccc(CN3CCCC3)cc2Cl)nc1	u	u	0%	i
Cc1ccc(-c2ccnc(N(C)CC3CC(=O)N(C(C)(C)C)C3)n2)c(C)n1 (centres undefined)	u	79µM*	-27%	i
CC(C)c1ccc(-c2nc(C3CC(=O)N(c4ccc(F)cc4)C3)no2)cc1 (centres undefined)	-20%	35µM*	u	i
CCn1nc(CC(C)C)cc1C(=O)N(C)Cc1cccc(-n2cccn2)c1	u	50µM*	-15%	i
Cc1ccc(-c2cc(C(=O)NCC(F)(F)F)c3cnn(C)c3n2)c(C)c1	-24%	u	x	x
COCCNC(=O)c1ccc2c(c1)OCCN(c1cccc(OC(F)(F)F)c1)C2	u	u	-26%[70.6 µM]	i
c1ccc(-c2cc3c(cn2)NCCN(Cc2ccsc2)C3)cc1	u	u	0%[70.6 µM]	u
COc1ccc2[nH]c3c(c2c1)CCNC31CCN(C(=O)c2ccc(OC)nc2OC)CC1	-28%	11µM*	3%	i
Cc1noc(C)c1CN1CCNc2cc(Nc3ccccc3)ncc2C1	-67%[138 µM]	u	-1%[70.6 µM]	35µM*
COc1ccc(CN2CCC(N3CC4CCCN4C3=O)CC2)cc1 (centres undefined)	-3%[138 µM]	0%[172 µM]	2%[70.6 µM]	i
COCCn1c(=O)c(C(=O)N2CCN(C(=O)c3ccccc3Cl)CC2)nc2cccnc21	-12%	-4%	x	x
O=C(C1CCCN1C(=O)C1CCCC1)N1CCC(N2Cc3cccn3C2=O)CC1 (centres undefined)	-4%	i	x	x
CCc1cc(=O)n(CC(=O)Nc2cc(C)cc(C)c2)c(N2CCOCC2)n1	-23%	u	-1%	i
COc1ccc(-c2noc(COC(=O)C3=CN(Cc4ccccc4)S(=O)(=O)N=C3C)n2)cc1	-21%	u	u	i
COc1ccc(-c2cc(C[C@H]3CNCC[C@H]3CC(=O)NCc3cccnc3)no2)cc1	-23%[174 µM]	-15%[172 µM]	-9%[70.6 µM]	i
COc1ccc2[nH]c(C[C@@H]3C[C@@H](C(C)C)[C@H](CN(C)C)C=C3C)nc2n1	89µM*	u	-13%[70.6 µM]	i
O=C(NC1CC1)c1ccccc1OC1CN(Cc2ccncc2)C1	2%	u	0%	i
O=C1N(CCCCOc2ccccc2)c2ccccc2NC12CCNCC2	u	20µM*	-17%	i
CC1=C[C@@H](CNCc2ccccc2)[C@H](C(C)C)C[C@H]1Cc1nc2c(C)cccc2[nH]1	28µM*	25µM*	u	i
Cc1ccc(-c2nc(C(=O)NCc3ccccc3F)no2)cc1	-23%	-9%	-2%	22µM*
SMILES	3T3 cytotox	HEK cytotox	NPR1 antag	Luciferase inh
COC(=O)[C@@H]1Cc2c([nH]c3ccccc23)[C@H]2C[C@@H](NCCc3cnc[nH]3)C[C@@H](c3cccc(Cl)c3)N21	u	28µM*	0%	i
CN(C)c1ccc(-c2noc([C@@H]3CCCN3CC3CCCCC3)n2)cn1	79µM*	u	u	35µM*
Cc1ccc([S+](=O)([O-])N2CCC(C(=O)N3CCC(N4CCCC4=O)CC3)CC2)cc1	-13%	4%	x	x
CCCc1cc(C(=O)N2CCCC(Cc3ccccc3F)(C(=O)OCC)C2)n(C)n1 (centres undefined)	u	18µM*	-23%	i
O=C(Nc1ccc(OC(F)(F)F)cc1)N1CCOC[C@H](Oc2ccccc2)C1	32µM*	56µM*	u	i
CN(C)C[C@@H]1CN(Cc2ccccn2)C[C@H]1NS(=O)(=O)c1cccc(F)c1	-8%	-3%	3%	i
CNc1ncc(C(=O)N2CCCC(CCc3ccc(F)cc3)C2)cn1 (centres undefined)	u	u	4%	i
Cc1ccc(Nc2ccnc(N3CCCC(C(=O)NCC4CCCCCC4)C3)n2)cc1 (centres undefined)	u	28µM*	x	x
O=C(Nc1ccc([C@@H](O)[C@H]2COCC(=O)N2Cc2ccc(F)cc2)cc1)c1ccc2c(c1)OCO2	-29%	u	2%	u
COc1ccc(-c2ccccc2C(=O)N2CCC(NC(=O)c3ccccc3)CC2)nn1	-23%	u	x	x
O=C(C1CCCN1C(=O)c1cccc(-c2cccnc2)c1)N1CCN(c2ncccn2)CC1 (centres undefined)	-18%	-14%	x	x
CCN1c2cc(C(=O)Nc3ccc(F)c(C)c3)ccc2C(=O)N2CCCCCC21 (centres undefined)	u	40µM*	-18%	i
O=C1CCN(Cc2ccc(C(F)(F)F)cc2)CCCCCCN1	u	u	-14%	i
Cc1nn(-c2ccc(C(C)(C)C)cc2)c(C)c1[C@@H]1C=C[C@@H](NC(=O)CC2(CC(=O)O)CCCC2)C1	u	-9%	0%	i
COc1ccc(-c2ccc3ncn(C)c(=O)c3n2)cc1OC	35µM*	u	0%[70.6 µM]	i
CC1=C[C@@H](CN2CCN(CCO)CC2)[C@H](C(C)C)C[C@H]1Cc1nnc(Cc2c[nH]c3ccccc23)o1	28µM*	u	-17%	i
CCOC(=O)C1CCN(C(=O)CC(c2ccc3c(c2)OCO3)c2c[nH]c3ccccc23)CC1 (centres undefined)	u	u	0%	i
COc1ccccc1Nc1ncc2c(n1)CN(C(=O)c1ccc(Oc3ccccc3)cc1)CCN2	u	35µM*	-4%	i
O=C(NC1CCCC1)c1noc(-c2ccc[nH]c2=O)n1	0%	7%	4%	i
O=C(CN1C(=O)CNC1=O)NCCc1noc(-c2ccccc2)n1	1%	-8%	1%	i
CN1CCc2c([nH]c3ccccc23)C12CCN(C(=O)c1ccccc1)CC2	-10%	-27%	-2%	i
CC(C)n1cc(CN2CCC(Oc3ccc(C(=O)NC4CCCC4)cc3Cl)CC2)cn1	40µM*	u	3%	i
CC(C)C[C@@H]1N[C@H](C(=O)NC2CCC2)Cc2cn(CC3CC3)c3cccc1c23	u	56µM*	3%[70.6 µM]	i
OCc1ccc(CN2C[C@H](O)C[C@H]2c2nc(-c3ccc4c(c3)OCO4)no2)o1	-28%[174 µM]	-16%[172 µM]	-13%[70.6 µM]	18µM*
COc1ccc(-c2ccnc3nc(CCc4ccc(OC)c(OC)c4)nn23)c(F)c1	-29%	45µM*	-19%	i
Cc1cccc(CNC(=O)C2CCN(C(=O)c3ncn4c3COC(c3ccc(F)cc3)C4)CC2)c1 (centres undefined)	5%	3%	0%	45µM*
O=C(C[C@@H]1CCNC[C@@H]1Cc1cc(-c2ccc(F)cc2)on1)NCc1ccc2c(c1)OCO2	u	u	0%	i
c1cc(-c2nc(-c3ccc(OC4CNC4)cc3)no2)ccn1	u	u	-3%	u
